Each structure is given as a SMILES string. Compounds without any hit were thinned out: in the full panel of roughly 83,000, 20% have a hit.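 Method: cells in 96-well plates; compound added at one concentration; 48 h incubation; percent growth measured; values under 10 scored active.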 A number with no mark means an inactive call. The source made the active and inactive calls.

Drawing on PubChem BioAssay (NCI), this text covers growth for 15 compounds.

The subject of the test is MDA-MB-435 melanoma. Put plainly: NCI-60 one-dose screen, 48 h (100 = growth as untreated, 0 = no growth, -100 = all killed). The following applies: 10 µM unless noted.
`ClCCN(CCCl)C(c1ccccc1)c1ccc(Cl)cc1` (stereo not given): the growth was 88%.
With `CCCCn1cc(C(=O)/C(C#N)=C/c2cc3ccccc3nc2Cl)c2cc(OC)ccc21`, the growth was 101%.
For the compound `CCCCNCCc1ccccn1`, the growth is 109%.
`CC(=O)C1C(=O)N(C)C(=O)N(C)C1=O`: the growth was 94.4%.
Take `CC1(C)N=C(N)N=C(N)N1c1cccc(C(=O)Nc2cccc(S(=O)(=O)F)c2)c1`: the growth is 98.4%.
As for `C[C@]12CC[C@@H]3C4=C(CC[C@H]3[C@@H]1CC[C@@H]2O)CC(=O)CC4`, the figure is 103%; as for `Oc1ccccc1OB(Oc1ccccc1O)N(CCCl)CCCl`, 87.4%; as for `COc1ccc(-c2ccc(OC)c(OC)c2OC)cc1`, -24% (active).
As for `CC1(C)N=C(N)N=C(N)N1c1ccc(CCCCc2ccc(S(=O)(=O)F)cc2)c(Cl)c1`, the figure is 15.7%; as for `COc1ccc(C2=NN(c3ccccc3)C(c3sc(N(CCCl)CCCl)nc3Cl)C2)cc1` (stereo not given), 90.5%.
As to `N#CC1c2ccccc2C=CN1C(=O)c1ccc(N(CCCl)CCCl)cc1` (stereo not given), the growth was 79.4%.
`CSc1ccccc1NP1(=O)OCC(C)([N+](=O)[O-])CO1` (stereo not given): the growth was 107%.
The same measure for `Cc1ccc(N)cc1[As]=[As]c1cc(N)ccc1C` (stereo not given): -89% (active); for `C/C(=N/OC(=O)N(C)C)c1cc(Cl)ccc1Cl`: 99.2%.
The same measure for `CCC(C)[C@H]1O[C@]2(C=C[C@@H]1C)C[C@@H]1C[C@@H](C/C=C(\C)[C@@H](OC3C[C@H](OC)C(O[C@H]4C[C@H](OC)[C@@H](O)[C@H](C)O4)[C@H](C)O3)[C@@H](C)/C=C/C=C3\CO[C@@H]4[C@H](O)C(C)=C[C@@H](C(=O)O1)[C@]34O)O2` (stereo not given in full): -31.6% (active).
